{"source": "PubChem BioAssay AID1851", "about": "(National Center for Advancing Translational Sciences (NCATS), 2009)", "note": "Among all 16,000 compounds or so, about 2,600 (16%) were called active. About 20% were inconclusive and are not listed. Calls follow the shape of the dose curve; as a rule, active = well fitted curve in the direction sought with a large enough effect; inconclusive = small, poorly fitted or top-dose-only effect, or effect the other way; inactive = no such curve, though single readings can be large or run the other way. Not all results are given here. % is scaled to controls: 0 for no effect and ±100 for the full control effect."}
{"biological_target": "Cytochrome P450 2D6 (Homo sapiens) (UniProt P10635)", "sequence (P10635 whole entry, looked up)": "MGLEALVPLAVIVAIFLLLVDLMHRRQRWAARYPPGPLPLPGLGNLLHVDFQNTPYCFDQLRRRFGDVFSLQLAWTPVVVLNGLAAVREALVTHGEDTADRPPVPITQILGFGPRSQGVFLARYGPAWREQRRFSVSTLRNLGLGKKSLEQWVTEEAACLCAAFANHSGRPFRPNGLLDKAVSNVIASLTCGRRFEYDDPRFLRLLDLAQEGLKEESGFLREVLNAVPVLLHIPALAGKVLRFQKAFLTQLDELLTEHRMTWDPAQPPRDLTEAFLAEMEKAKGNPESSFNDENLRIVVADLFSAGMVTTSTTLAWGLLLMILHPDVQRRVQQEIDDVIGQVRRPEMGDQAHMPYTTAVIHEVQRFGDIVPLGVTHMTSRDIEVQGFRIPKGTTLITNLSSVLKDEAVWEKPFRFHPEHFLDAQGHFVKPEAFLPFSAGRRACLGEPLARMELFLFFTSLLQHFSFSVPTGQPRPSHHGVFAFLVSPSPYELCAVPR", "test": "Cytochrome panel assay with activity outcomes", "settings": "recombinant CYP, pro-luciferin dealkylation, luminescence, p450-cyp2d6; series mostly up to 57.1 µM; activity, negative = inhibition: at the top concentration"}
{"smiles": "COC(=O)CN(c1ccccn1)S(=O)(=O)c1ccccc1", "activity, negative = inhibition": "9.48% (inactive)"}
{"smiles": "Cc1ccc(Sc2cc(Cl)nc(N)n2)cc1", "activity, negative = inhibition": "18.5% (inactive)"}
{"smiles": "Cc1ccc(OCC(=O)Nc2ccccc2-c2ccccc2)cc1", "activity, negative = inhibition": "-16.6% (inactive)"}
{"smiles": "C[C@@H](C(=O)NCc1ccccn1)[C@@H]1C[C@@]1(C)[C@@H](NC(=O)OCc1ccccc1)c1ccccc1", "AC50": "12.6 µM (active)"}
{"smiles": "CC(C)(C)c1ccc(-c2c(C#N)c(N)nc3c2CCCC3)s1", "activity, negative = inhibition": "-10.7% (inactive)"}
{"smiles": "CN(C)c1ncc2nc(-c3ccc(F)cc3)c(=O)n(C3CC3)c2n1", "activity, negative = inhibition": "7.11% (inactive)"}
{"smiles": "O=C(c1c(O)c2ccc(Cl)cc2[nH]c1=O)C1CC1", "AC50": "0.1 µM (active)"}
{"smiles": "CN(C)C[C@H]1CCC[C@@H](CN(C)C)C1=O", "activity, negative = inhibition": "-1.21% [at 11.4 µM] (inactive)"}
{"smiles": "CCOC(=O)C1=NOC(CNC(=O)C2=NOC(CNC(=O)c3c(-c4ccccc4Cl)noc3C)C2)C1", "note": "(stereo not given)", "activity, negative = inhibition": "-8.08% (inactive)"}
{"smiles": "Cc1cc(C(F)F)n2nc(C(=O)Nc3sc4c(c3C#N)CCC(C)C4)nc2n1", "note": "(stereo not given)", "activity, negative = inhibition": "-32.8% (inactive)"}
{"smiles": "O=C(CN1CCN(Cc2ccccc2)CC1)N1CCCc2c1c(=O)oc1ccc(O)cc21", "AC50": "12.6 µM (active)"}
{"smiles": "Cc1cc(C)nc(SCc2nnc(SCC(N)=O)n2Cc2ccco2)n1", "activity, negative = inhibition": "-5.05% (inactive)"}
{"smiles": "O=C(CSc1nnc2sc3ccccc3n12)NCc1ccco1", "activity, negative = inhibition": "-17.7% (inactive)"}
{"smiles": "CC(C)C[C@H](NC(=O)[C@@H]1O[C@H]1C(=O)O)C(=O)NCCCCN=C(N)N", "activity, negative = inhibition": "13.8% (inactive)"}
{"smiles": "CCOC(=O)c1c(C)oc2c1c(C=NC1CCS(=O)(=O)C1)c(O)c1ccccc12", "note": "(stereo not given)", "activity, negative = inhibition": "16% (inactive)"}
{"smiles": "CC(C)Oc1ccc2c(=O)c3cc(C(=O)O)ccc3oc2c1", "activity, negative = inhibition": "0.758% (inactive)"}
{"smiles": "Cc1cc(CNC(=O)[C@H]2C[C@@H]2[C@H](NP(=O)(c2ccccc2)c2ccccc2)c2ccccc2)nn1C", "activity, negative = inhibition": "0.567% (inactive)"}
{"smiles": "CCN1C(=O)[C@H]2[C@H]3[C@H](O)[C@H](O)C/C(=N/O[C@@H]4O[C@H](COC(C)=O)[C@@H](OC(C)=O)[C@H](OC(C)=O)[C@H]4OC(C)=O)[C@@H]3CC[C@@H]2C1=O", "AC50": "3.98 µM (active)"}
{"smiles": "Cc1nn(Cc2ccc(Cl)cc2)c(C)c1NC(=O)CSc1nc2c(c(C(F)(F)F)n1)CCc1ccccc1-2", "activity, negative = inhibition": "-21.3% (inactive)"}
{"smiles": "CC(C)C(=O)Nc1ccc(C(=O)NNC(=O)CCCOc2ccc(Cl)cc2Cl)cc1", "activity, negative = inhibition": "-9.88% (inactive)"}
{"smiles": "Cc1cccc(Sc2c([N+](=O)[O-])ncn2C)n1", "activity, negative = inhibition": "28.4% (inactive)"}
{"smiles": "Clc1ccccc1-c1cncnc1NCc1cccs1", "AC50": "10 µM (active)"}
{"smiles": "CC(/C=N/n1c(-c2cccnc2)n[nH]c1=S)=C\\c1ccccc1", "AC50": "7.08 µM (active)"}
{"smiles": "CCOc1nc(N=C(N)N)nc2c(C)cccc12", "activity, negative = inhibition": "-5.31% (inactive)"}
{"smiles": "Cc1ccc(C(=O)N/N=C/c2nc3ccccc3n2C)cc1", "activity, negative = inhibition": "-3% (inactive)"}
{"smiles": "Cc1ccc(SC(C)C(=O)NCc2cccnc2)cc1", "note": "(stereo not given)", "activity, negative = inhibition": "-6.56% (inactive)"}
{"smiles": "N#Cc1c(NC(=O)CCC(=O)O)ccc2ccccc12", "activity, negative = inhibition": "7.11% [at 11.4 µM] (inactive)"}
{"smiles": "CO[C@@H]1COC(=O)C/C=C\\[C@H](C)COC(=O)[C@H](Cc2ccccc2)NC(=O)C/C=C\\[C@H]1C", "activity, negative = inhibition": "9.42% [at 11.4 µM] (inactive)"}
{"smiles": "Cc1ccc(-c2ccc(=O)n(CC(=O)NCCN3CCCCC3C)n2)cc1", "note": "(stereo not given)", "AC50": "2 µM (active)"}
{"smiles": "COc1ccc(-n2c(=O)c(-c3cccs3)nc3cnc(N4CCN(C)CC4)nc32)cc1", "activity, negative = inhibition": "0.52% (inactive)"}
